Bioassay records from PubChem.
IL1B secr inh = inhibitors of inflammasome signaling (IL-1 beta secretion). THP-1 LPS/ATP IL-1B secretion, AlphaLISA, 16 h; active compounds read low. activity change, % at 57.5 µM. hit rate 4.7% among 360,000. AID 743279; in the data active = activity change below about -50%; inconclusive = mostly about -30% to -49%; note: % is set by controls: 0 for no effect and ±100 for the full control effect
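THP-1 cells pretreated 1 hr with compounds (up to 57.5 uM final), then stimulated with LPS (250 ng/mL final) plus ATP (1.25 mM final); secreted IL-1B measured by AlphaLISA after 16 hr, decreased signal indicating inhibition.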
S2 tox = cell viability loss in ATXN counter-screen; S2 cells (HEK-293 line with an ATXN2-luciferase reporter) viability, CellTiter-Fluor protease fluorescence, 24 h; Potency, µM (highest dose often 56.7 µM), actives largely listed as cytotoxic; hit rate 0.49% among 400,000; AID 651635; note: potency is the fitted concentration of half-maximal effect; nearly all actives have a fitted effect of over 40% in size
USP1 inh = blocks the human USP1/UAF1 deubiquitinase complex; O94782; recombinant USP1/UAF1, Ub-Rhodamine cleavage fluorescence; Potency, µM (series often up to 57.1 µM), for inactives: at the top dose activity change, negative = inhibition, actives largely listed as inhibitors; hit rate 0.23% among 390,000; AID 743255; note: potency is the fitted concentration of half-maximal effect; % is set by controls: 0 for no effect and ±100 for the full control effect; nearly all actives have a fitted effect of over 60% in size
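1 nM enzyme complex + cpd, 15 min RT; start with Ub-Rho 150nM final; kinetic fluorescence ex 480/em 540, 6 reads q60 s. Buffer 50mM HEPES pH 7.8, 0.5mM EDTA, 0.1 mg/ml BSA, 1mM TCEP, 0.01% Tween-20.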
ATXN2 expr inh = ATXN2 expression inhibition; hit rate 0.72% among 360,000; Potency, µM (highest dose often 57 µM), inactives show at the highest dose activity change, negative = inhibition, actives largely listed as inhibitors; HEK-293 ATXN2-luciferase reporter, luminescence, 24 h; note: potency is the fitted concentration of half-maximal effect; % is set by controls: 0 for no effect and ±100 for the full control effect; nearly all actives have a fitted effect of over 55% in size
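qHTS (up to 57 uM final) was run with 24 h compound exposure of reporter cells at 37 °C. Each well was multiplexed: SteadyGlo luminescence measured ATXN2-luciferase expression after a fluorogenic Gly-Phe-AFC viability readout (25 uM final).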
USP2a inh = USP2a (human) protease inhibition. USP2 core, Ub-CHOP2 coupled fluorogenic reporter, 485/531. Potency, µM (highest dose often 38.3 µM), inactives show top-dose activity change, negative = inhibition, most hits filed as inhibitors. hit rate 0.01% among 330,000. AID 463254;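 note: potency is the fitted concentration of half-maximal effect; plate controls were DMSO wells for no effect and full inhibition by NEM control for full effect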
Target sequence (O75604 whole entry, looked up): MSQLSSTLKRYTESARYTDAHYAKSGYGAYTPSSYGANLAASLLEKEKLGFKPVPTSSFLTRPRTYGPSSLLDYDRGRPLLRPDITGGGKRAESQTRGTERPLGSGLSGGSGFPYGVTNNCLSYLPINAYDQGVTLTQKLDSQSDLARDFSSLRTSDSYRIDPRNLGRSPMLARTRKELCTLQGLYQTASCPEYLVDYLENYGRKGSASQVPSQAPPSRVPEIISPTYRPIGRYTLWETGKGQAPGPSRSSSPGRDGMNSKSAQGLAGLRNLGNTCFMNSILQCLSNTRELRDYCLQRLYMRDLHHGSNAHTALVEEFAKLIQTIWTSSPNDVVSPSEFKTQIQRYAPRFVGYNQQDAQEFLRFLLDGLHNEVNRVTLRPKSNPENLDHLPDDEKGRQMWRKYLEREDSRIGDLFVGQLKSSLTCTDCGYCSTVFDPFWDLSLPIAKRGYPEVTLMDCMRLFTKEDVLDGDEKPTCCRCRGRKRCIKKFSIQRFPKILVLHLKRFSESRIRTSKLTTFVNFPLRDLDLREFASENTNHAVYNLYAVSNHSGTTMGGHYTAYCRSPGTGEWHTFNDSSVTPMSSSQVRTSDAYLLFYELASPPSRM
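Deubiquitinase activity read as fluorescence (485/531 nm) after Ub-CHOP2 cleavage activates the enterokinase reporter on its substrate; USP2 core 10nM, Ub-CHOP2 and substrate 25nM each, 30min compound preincubation then 60min RT; data normalized to NEM, curves fitted.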
Starred values were filed as active, the others as inactive; i = inactive; u = inconclusive; x = no result shown; ! = a repeat was not active; [ ] = dose if it differs, or a comment. Rows were chosen to be rich in hits. Some 4.8% of all compounds tested hit in one or more screens of this group. Unless noted, calls come from the whole dose curve; as a rule, active = well fitted curve in the direction sought with a large enough effect; inconclusive = small, poorly fitted or top-dose-only effect, or another doubt; inactive = no such curve, though single readings can be large; an effect the other way counts as inactive or inconclusive.

SMILES | IL1B secr inh | S2 tox | USP1 inh | ATXN2 expr inh | USP2a inh
C[C@H](CO)N1C[C@H](C)[C@@H](CN(C)C(=O)Nc2ccc(C(F)(F)F)cc2)Oc2c(NC(=O)Nc3ccccc3)cccc2C1=O | -58.2* | x | -28.5% | u | -8.8%
CC(C)n1nc(C(=O)Nc2nc3ccccc3[nH]2)c2ccccc2c1=O | -52.5* | i | -9.9% | -26.4% | 1.1%
O=C(NCCOc1nc(N2CCCCC2)nc(N2CCOCC2)n1)Nc1ccccc1 | u | i | -1.3% | -12.9% | 0.2%
COCC(=O)Nc1cc(C(=O)N2CCc3c(Cl)cccc3C2)c2c(c1)nc(-c1ccncc1)n2C | x | i | x | x | x
O=C(N/N=C/c1ccc(OCc2ccccc2)cc1)c1ccncc1 | 3.9 | i | -17.0% | x | 2.4%
Cc1nc2c(OCCN3C(=O)c4ccccc4C3=O)cccn2c1N(C)C(=O)CCC1CCCC1 | 13.4 | i | x | 9.1% | x
O=C(CSc1nc2ccccc2c2nc(-c3ccccc3)nn12)Nc1ccc(F)cc1 | x | x | -26.6% | x | x
CCCc1cc(=O)oc2c3c(ccc12)OCN(Cc1ccccc1OC)C3 | x | x | -31.4% | -10.2% | x
S=C(Nc1ccc(Oc2ccccc2)cc1)NC1CCCC1 | -10.7 | i | -17.7% | 12.9% | 4.2%
O=C(COc1ccc(Cl)cc1)c1ccc(O)cc1O | -66.6* | i | -2.9% | 33.9% | 6.4%
O=C(COc1ccc2ccccc2c1)N1c2ccccc2Sc2ccccc21 | -18.5 | i | -13.8% | -11.5% | 0.0%
COc1ccc(CCn2c(C)c(C(C)=O)c(C(C)=O)c2C)cc1OC | 17.9 | i | -15.1% | 1.5% | 1.1%
Cc1cccc(C)c1NC(=S)N1CCCN(Cc2ccc(F)cc2)C1 | -50.9* | i | -18.8% | -14.6% | 0.2%
COc1cccc(CNc2ccc(S(N)(=O)=O)cc2)c1OCc1ccccc1F | 0.0 | i | -13.3% | -18.6% | -1.1%
COC(=O)CN1C(=S)N(c2ccc(OC)cc2)C(=O)/C1=C/c1ccc(OC)cc1 | 29.4 | i | -21.5% | -19.3% | -5.6%
Fc1ccc(CNCCC(Cc2ccccc2)c2ccco2)cc1 (centres undefined) | -79.7* | i | -5.0% | -38.5% | 0.5%
CN(C)S(=O)(=O)c1ccc(SCC(=O)Nc2cccc(S(=O)(=O)N3CCCC3)c2)nc1 | 23.8 | x | -14.1% | x | x
Cc1ccnc(N/C=C(\C#N)c2nc(-c3cccc(Br)c3)cs2)c1 | -8.4 | i | 22.4µM* | u | u
CCCCCOC(=O)Nc1ccc(S(=O)(=O)Nc2cccc([N+](=O)[O-])c2)cc1 | -88.5* | i | -9.4% | -14.5% | -4.0%
COc1ccc(NC(=O)N(C)[C@H]2C[C@H]3c4[nH]c5ccc(-c6ccc7c(c6)OCO7)cc5c4CCN3C[C@H]2[C@H](C)O)cc1 | -11.6 | 20µM* | -4.9% | 15.8µM* | x
COc1ccccc1OCC(=O)N/N=C/C=C/c1ccc([N+](=O)[O-])o1 | -99.6* | u | -19.2% | u | -0.3%
COc1cc(NC(C)CCCN)c2ncccc2c1 (centres undefined) | -10.9 | 12.6µM*! | u | u | -14.7%
CC(=O)c1cccc(-c2csc3ncnc(Sc4nnnn4C)c23)c1 | x | 7.94µM* | x | 6.31µM* | x
CC1=C(C(=O)OC(C)C)C(c2cccc([N+](=O)[O-])c2)C(C(=O)OC2CN(C(c3ccccc3)c3ccccc3)C2)=C(N)N1 (centres undefined) | x | 35.5µM* | x | 31.6µM* | x
O=C1CC(c2ccc(Cl)cc2)N=C(NC(=O)c2ccccc2)N1 (centres undefined) | x | i | 15.5% | -9.5% | x
SMILES | IL1B secr inh | S2 tox | USP1 inh | ATXN2 expr inh | USP2a inh
COc1ccc(CCNc2c3ccccc3nc3ccccc23)cc1OC | -93.9* | u | -16.9% | u | -3.6%
Cc1ccc(S(=O)(=O)c2nc(-c3ccco3)oc2N2CCC(C)CC2)cc1 | -74.2* | i | -8.2% | -9.9% | -1.9%
COc1ccc(-c2sc3ccccc3c2-c2ccc(O)cc2)cc1 | -0.1 | u | -17.5% | u | 4.7%
CCOc1ccc(CNc2nc3nc(C)c(Cc4ccccc4)c(=O)n3[nH]2)cc1 | x | i | -4.0% | 8.5% | x
CCOC(=O)N1CCC(N(CCCOC)C(=O)Nc2cccc(OC)c2)CC1 | 23.0 | u | -16.8% | 0.5% | 1.0%
CN(C)CCCN1c2ccccc2Sc2ccc(Cl)cc21 | 0.0 | i | -29.3% | 20µM*! | -8.1%
O=C(c1ccc(S(=O)(=O)Cc2ccccc2Cl)c([N+](=O)[O-])c1)N1CCN(c2ccccn2)CC1 | -103.0* | u | -18.0% | u | -4.6%
CCOC(=O)c1cccc(NC(=O)CN2C(=O)CC(C)(C)Sc3ccccc32)c1 | x | 28.2µM* | -19.3% | -23.1% | x
Cc1ccc(Cl)cc1NC(=O)Cn1c(=O)c(CNc2ccccc2)cc2cc3c(cc21)OCCO3 | x | i | u | 6.8% | x
O=Nc1c(O)n(Cc2ccc(Cl)cc2)c2ccccc12 | -87.8* | i | -15.3% | -16.0% | -2.1%
CC(C)CC(NC(=O)OCc1ccccc1)C(=O)NC(Cc1c[nH]c2ccccc12)C(=O)O (centres undefined) | 12.0 | i | x | 15.2% | x
CC1CCCN(C(=O)c2ccc(S(=O)(=O)N3CCC(c4nc5ccccc5s4)CC3)cc2)C1 (centres undefined) | -70.5* | i | -8.5% | -19.7% | x
O=C(O)c1ccccc1NS(=O)(=O)c1ccc(NNC(=S)Nc2ccc(OC(F)F)cc2)c([N+](=O)[O-])c1 | -50.9* | i | u | -7.6% | -2.2%
Cc1nc(N)sc1-c1ccnc(Nc2ccc(N3CCOCC3)cc2)n1 | x | x | x | 10.9µM* | x
COc1ccc(N(C)S(=O)(=O)c2cccc(C(=O)NC3CCCCCC3)c2)cc1 | -54.5* | i | -2.0% | -24.4% | 0.5%
O=C(N/N=C/c1c(O)n(Cc2ccccc2)c(=O)c2ccccc12)c1cccnc1 | 111.2 | x | 25.1µM* | 16.8µM* | 5.0%
CN(C)CC(C)(C)CNS(=O)(=O)c1ccc(Cl)c(Cl)c1 | -53.8*! | i | -14.5% | -32.9% | 0.2%
OCC1OC(n2cnc3c(NCc4ccccc4O)ncnc32)C(O)C1O (centres undefined) | -86.0* | u | -11.9% | u | x
CCc1ccc(S(=O)(=O)c2nnn3c2nc(NCCNC(C)=O)c2ccccc23)cc1 | -63.7* | i | -10.2% | -17.3% | -0.9%
C#CCOCCOCCOCCNc1nc(N2CCN(C(=O)CCCCCCCCCCNC(=O)Cn3cc(C[C@@H](C)O)nn3)CC2)nc(N2CCN(C(=O)CCCCCCCCCCNC(=O)Cn3cc(C[C@@H](C)O)nn3)CC2)n1 | 9.5 | u | u | u | -1.8%
